# Assay outcomes from PubChem BioAssay.
# CHO-K1 Ca ag = counter-screen for M1 agonists: effect in parental CHO-K1 cells; AID 602248, 2012; activation, % at 3 µM; Fluo-8 calcium fluorescence; scaled to maximal ATP response, vehicle zero; 360,000 tested, 0.48% active; in the data active means activation above about 15%;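 further: untransfected CHO-K1 host cells lacking M1 receptor as counterscreen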
# M1 PAM parental = nonselective calcium activators in parental CHO-K1 cells, primary screen, counter-screen for M1 PAM project, cell-based, Fluo-8 calcium fluorescence, full deck, 1536-well; 360,000 tested, 0.02% active; AID 602247, 2012; ATP EC20; 0% at ATP EC20, 100% at ATP max; activation, % at 3 µM;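 active means activation above the run cutoff, the mean activation of all test compounds plus 3 SD, cut at about 40% in these data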;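 further: peak over basal fluorescence ratio in a 140 s read after ATP addition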
# CHO-K1 Ca antag = counter-screen for M1 antagonists: effect in parental CHO-K1 cells | ATP-induced calcium, Fluo-8 fluorescence | 360,000 tested, 0.6% active | inhibition, % at 3 µM | AID 602250;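 active means inhibition above a per-plate cutoff, the plate's mean sample inhibition plus 3 SD, cut at about 24% in these data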;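 further: 0% = DMSO plus EC80 ATP and 100% = DMSO alone without ATP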
# CHRM1 antagonist = human M1 muscarinic receptor antagonists, primary screen, CHO-K1 cells, Fluo-8 calcium fluorescence, 1536-well. CHO-K1 hM1, ACh EC80 antagonist. 360,000 tested, 1.3% active. AID 588852, 2011. inhibition, % at 3 µM. Muscarinic acetylcholine receptor M1 (Homo sapiens), P11229;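 active means percent inhibition above its own plate's cutoff, namely the mean of that plate's compound wells plus 3 SD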;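 further: peak over basal fluorescence ratio during 140 s after agonist addition; 0% = ACh EC80 plus DMSO and 100% = DMSO alone without agonist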
# Target sequence (P11229 whole entry, looked up): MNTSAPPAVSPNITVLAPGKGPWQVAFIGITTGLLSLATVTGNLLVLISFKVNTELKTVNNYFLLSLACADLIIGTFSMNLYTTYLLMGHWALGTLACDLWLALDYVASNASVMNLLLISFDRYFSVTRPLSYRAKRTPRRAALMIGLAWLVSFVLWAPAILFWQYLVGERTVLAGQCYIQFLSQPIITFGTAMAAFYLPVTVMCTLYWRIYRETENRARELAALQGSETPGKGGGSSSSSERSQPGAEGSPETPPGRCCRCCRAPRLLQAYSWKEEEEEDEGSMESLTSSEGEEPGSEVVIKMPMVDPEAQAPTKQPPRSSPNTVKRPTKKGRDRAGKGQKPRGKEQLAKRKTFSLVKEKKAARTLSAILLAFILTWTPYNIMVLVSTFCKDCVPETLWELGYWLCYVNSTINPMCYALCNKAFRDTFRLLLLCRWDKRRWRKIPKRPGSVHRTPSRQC
# CHRM1 agonist = human M1 muscarinic receptor agonists, primary screen, Fluo-8 calcium fluorescence, CHO-K1 cells, HTS; CHO-K1 hM1, agonist mode; 0% DMSO, 100% acetylcholine EC100; 360,000 tested, 0.33% active; Muscarinic acetylcholine receptor M1 (Homo sapiens), P11229; activation, % at 3 µM;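 active means activation above the run's mean compound activation plus 3 SD, cut at about 16% in these data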;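 further: peak over basal fluorescence ratio within a 140 s kinetic read after compound addition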
# CHRM1 PAM = human M1 muscarinic receptor positive allosteric modulators, primary screen, CHO-K1 cells, Fluo-8 calcium fluorescence, 1536-well | CHO-K1 hM1, ACh EC20; 0% = ACh EC20, 100% = maximal ACh | activation, % at 3 µM | 360,000 tested, 0.088% active; in the data active means activation above about 19%, passing the limit was not always enough
# Active calls of the source: *; . = no result shown. Sampled rows, rich in hits. Any-hit rate of the full collection: about 2.3%.
SMILES,CHO-K1 Ca ag,M1 PAM parental,CHO-K1 Ca antag,CHRM1 antagonist,CHRM1 agonist,CHRM1 PAM
COc1ccc(-c2ccnc3nc(N4CCOCC4)nn23)cc1,0,-7,24*,3,-1,-3
Cc1ccc(C(C[N+](=O)[O-])Sc2ccc(N)cc2)cc1 (stereo unspecified),1,9,-4,-14,-4,11
COc1ccc(OCCCC(=O)OCC(=O)N2CCN(S(=O)(=O)c3ccc(C)cc3C)CC2)cc1,10,5,2,9,11,4
Cc1ccc2cc(C#N)c(SCC(=O)NNC(=O)Cc3ccccc3)nc2c1,0,-16,25*,-3,3,14
CN(C(=S)Nc1ccc(Oc2ccccc2)cc1)C1CCCCC1,4,7,13,39*,-9,-26
CC(/C=N/NC(=O)c1ccco1)=C\c1ccccc1,0,6,-1,0,-2,-3
C[C@@H]1OC(C2CCCCC2)N(C)[C@H]2C[C@H]3c4[nH]c5ccccc5c4CCN3C[C@@H]12 (stereo partly specified),0,-8,24*,23,-11,-17
O=[N+]([O-])c1ccc(S(=O)(=O)Nc2ccncc2)cc1,-1,1,-9,-7,-4,2
Cc1ccc(C(=O)N2CCN(c3ccc(NC(=S)NC(=O)Cc4ccccc4)cc3)CC2)cc1,21*,5,24*,18,-1,-6
Cc1ccc(NC(=O)CN2CCCC2c2cccn2C)cc1C (stereo unspecified),-1,-14,7,-10,-6,8
CC(Nc1ncnc2ccccc12)c1ccccc1 (stereo unspecified),11,12,24*,27*,-2,-7
CCOc1ccc(CN2CCCC(CO)(Cc3ccc(F)cc3)C2)cc1 (stereo unspecified),2,21,-15,40*,-8,-22
c1ccc(C(CN2CCCCC2)Oc2ccccn2)cc1 (stereo unspecified),0,-22,9,83*,-5,-27
COc1cc(-c2nc3ccccn3c2/N=C/c2ccccc2)ccc1O,0,12,-19,-7,27*,-6
CCC(CC)C(=O)Nc1ccc(Sc2ccc([N+](=O)[O-])cc2)cc1,10,-12,-8,35*,-7,-27
O=C(NCCN1CCOCC1)c1ccc2c(c1)N(Cc1ccccc1)C(=O)c1ccccc1S2,0,13,1,10,-2,-1
O=C(NC(c1ccc(-c2ccccc2)cc1)c1cnccn1)C1CCN(CCN2C(=O)c3ccccc3C2=O)CC1 (stereo unspecified),0,-14,30*,21,-4,-12
COc1ccc(CCNC(=O)c2cc3cc(F)ccc3nc2C)cc1OC,16*,12,-4,0,15,-3
O=c1c2ccccc2nc(/C=C/c2ccc([N+](=O)[O-])cc2)n1CCCO,3,22,-3,5,-5,2
CCc1nc2ccc(C(=O)NCc3ccccc3OC)cn2c1N(CCC(C)C)CCN(C)C,1,-8,-9,39*,42*,-21
COc1ccc(Nc2c3c(nc4ccccc24)CCC3)cc1,1,8,-7,-20,-8,22
Cc1cccc(OC(C)C(=O)OCC(=O)Nc2sccc2C(N)=O)c1 (stereo unspecified),16*,-10,12,26,3,-14
CCCCCC(C)NC(=O)CN1C(=O)NC(C)(c2ccc3ccccc3c2)C1=O (stereo unspecified),0,12,3,-4,18*,14
CC1(C)CC1C(=O)Nc1ccc([N+](=O)[O-])cc1Br (stereo unspecified),0,4,-2,-8,-7,13
COc1ccc(OC)c(CN2C(=O)c3ccccc3C2c2nnnn2C2CCCC2)c1 (stereo unspecified),0,8,-13,.,.,.
